Sampled rows, rich in hits. Any-hit rate of the full collection: about 11%.
Autophagy HCS: autophagy modulation, high-content screen; 0.98% of 190,000 active; MEF GFP-LC3 puncta imaging; test concentration mostly 10 µM; calls only at 10 µM (by protocol); AID 463193;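 active = percentage of spot-positive cells more than 3 SD above its plate mean, without a fluorescence outlier flag or 80% toxicity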;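 note: spot-positive cell cutoff set from DMSO-treated cells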
L major viab: reduces viability of Leishmania major promastigotes; inhibition, % at 10 µM; 9% of 200,000 active; resazurin fluorescence viability; in the data active = inhibition above about 50%;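 note: promastigotes grown with compound for 44 hours at 28 °C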
INS promoter inh: TRM-6 insulin promoter activity inhibition; 0.9% of 130,000 active; AID 1273; TRM-6 cells (human fetal islet line), insulin promoter-eGFP reporter, imaging; reporter expression induced with tamoxifen; inhibition, % at 2 µM;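 active = inhibition above the mean plus 3 SD, with well images judged a real hit on visual review, cut at about 60% in these data, passing the limit was not always enough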
Ins promoter up: MIN6 insulin promoter up-regulation. 0.3% of 190,000 active. MIN6 insulin promoter-GFP reporter, high-content imaging; hits give high values. z-score at 5 µM;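 active = z-score above 3 at 5 µM with at least 500 cells counted in the well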
WT yeast gro inh: growth inhibition of WT yeast, mitochondrial fusion screen; mitochondrial fusion phenotypic screen, WT strain; inhibition, % at 10 µM; 2.1% of 190,000 active; AID 1362; in the data active = inhibition above about 58%; tested in S. cerevisiae
The depositor's hits bear a star; i = inactive; ? = inconclusive; / = no result given; + = active, no number.

SMILES | Autophagy HCS | L major viab | INS promoter inh | Ins promoter up | WT yeast gro inh
Cc1ccc(N(CC(=O)O)S(C)(=O)=O)cc1 | i | -1.2 | / | 0.71 | -10.5
COc1ccc(C)cc1S(=O)(=O)Nc1ccc(F)cc1 | i | 30.8 | -28.2 | -0.57 | 62.4*
O=C(c1ccccc1)C1CN(Cc2ccccc2)CCC1(O)c1ccccc1 (configuration not stated) | i | 62.2* | / | -1.1 | 34.5
COc1ccccc1NC(=O)COC(=O)c1cnccn1 | i | -3.2 | 35.7 | 0.38 | 33.0
O=C(OC1CCCCC1)c1ccc(NC(=O)C2CCCCC2)cc1 | i | 87.2* | -11.1 | -0.85 | 26.0
COc1cccc(Nc2nnc(SCC(=O)N(CC(C)C)CC(C)C)s2)c1 | i | 99.1* | -26.5 | -0.5 | 5.7
O=C(CCC(=O)c1ccc(F)cc1)Nc1cccc(S(=O)(=O)Nc2cccc(Cl)c2)c1 | i | 69.2* | -67.6 | 0.21 | -35.5
Cc1ccc(C)c2[nH]c(=O)c(C(c3nnnn3CCc3ccccc3)N3CCOCC3)cc12 (configuration not stated) | i | 100.1* | / | -0.36 | -4.5
O=C(COC(=O)Cc1c(Cl)cccc1Cl)Nc1ccccc1-c1ccccc1 | i | 18.1 | -53.9 | 0.11 | 80.6*
O=C(N/N=C/C(Br)=C/c1ccccc1)NC1CCCCC1 | i | 3.1 | / | -0.66 | 89.8*
COc1cc(OC)c(OC)cc1/C=N/Nc1ncnc2c1[nH]c1ccccc12 | i | 60.8* | 41.7 | -0.79 | 2.6
COc1cc(OC)cc(-c2nnc(SCC(=O)N(C(C)C)C(C)C)o2)c1 | i | 14.7 | / | -0.12 | 6.4
O=C(NCc1ccccn1)C(=O)NCc1ccccn1 | i | -5.1 | 80.0* | 0.06 | -4.6
COC(=O)c1sc2ccccc2c1-n1cccc1C(=O)C(=O)Nc1ccc(C)cc1 | i | 3.4 | 21.6 | / | 30.6
CC(C)C(c1nnnn1CC1CCCO1)N1CCN(C2CCCC2)CC1 (configuration not stated) | i | -6.1 | / | -0.54 | 4.2
O=C(NCc1ccccc1)c1ccc(N2C(=O)C3CCCCC3C2=O)cc1 (configuration not stated) | i | -4.7 | 4.6 | 0.11 | 8.9
Oc1c(N=NC(=S)Nc2ccccc2F)c2ccccc2n1Cc1ccccc1 | i | 95.6* | / | -4.76 | -5.3
CCCCC(=O)N(CCOC)c1nnc(-c2ccccc2C)s1 | i | 8.9 | / | -0.11 | -2.6
COCCNC(=O)CSc1cc(=O)n(C)c2cc(Cl)ccc12 | i | 3.1 | 26.7 | 0.74 | -13.5
COc1ccc(C(NC(=O)C(C)C)c2ccc3cccnc3c2O)cc1 (configuration not stated) | / | / | / | -0.28 | /
COC(=O)c1ccc(C(=O)Nc2ccc(C(C)C)cc2N)cc1 | i | -1.2 | / | -0.85 | -8.5
CSc1ccccc1C(=O)Nc1ccccc1C(=O)NC(C)C | i | 2.6 | / | 0.13 | 4.2
CC1CC(OCC(O)CN2CCOCC2)CC(C)(C)C1 (configuration not stated) | i | 76.9* | 50.0 | 0.69 | -0.5
CCN(CC)S(=O)(=O)c1ccc(OC)c(NC(=O)CSc2ccccc2)c1 | i | 99.3* | -220.0 | -0.47 | 15.6
Cn1c(=O)c2ncn(CC(=O)O)c2n(C)c1=O | / | / | / | -0.53 | /
SMILES | Autophagy HCS | L major viab | INS promoter inh | Ins promoter up | WT yeast gro inh
CC(=O)Nc1cccc(NC(=O)CSc2ccc(-c3cccnc3)nn2)c1 | + | -2.0 | / | 0.36 | -9.5
Cc1ccc2cc(CN(CC3CCCO3)S(=O)(=O)c3cccc4nsnc34)c(=O)[nH]c2c1 (configuration not stated) | i | 34.1 | / | -0.22 | 6.5
COc1ccc(C2CC(=O)C3=C(C2)Nc2ccccc2NC3c2coc3ccccc3c2=O)cc1OC (configuration not stated) | i | 92.7* | -16.2 | 0.15 | -15.4
N=c1sccn1CC(=O)Nc1ccc(SC(F)F)cc1 | + | 23.6 | 18.2 | 0.3 | -12.2
CCN(CC)c1ccc(/C=C(/C#N)c2nc3ccc(C)cc3[nH]2)c(OC(C)C)c1 | + | 99.6* | -244.8 | / | 27.6
O=C(NCC(c1cccnc1)N1CCN(c2ccccc2)CC1)c1ccc2c(c1)OCO2 (configuration not stated) | i | 87.5* | 0.0 | -0.79 | 6.9
O=C(Cn1cnc([N+](=O)[O-])n1)N/N=C/c1ccc(O)cc1O | i | -2.5 | / | 0.96 | 4.0
CC(C)CCn1c(=O)c2ccccc2n2c(CN3CCCC3)nnc12 | i | 3.8 | / | -0.04 | 2.2
COc1ccc(CCNC(=O)C2CCN(Cc3nc(-c4ccccc4F)oc3C)CC2)cc1OC | i | 14.6 | / | -2.57 | -23.3
CC1CCCCC1NCC#CCOc1ccc(Cl)cc1 (configuration not stated) | i | 83.0* | / | -0.83 | 20.3
CCOc1ccc2nc(SCC(=O)NC(=O)C(C)C)sc2c1 | i | 11.2 | 100.0* | -0.23 | -23.3
O=C(CC(C(=O)N1CCc2ccccc21)n1ccnc1)NCC1CCCO1 (configuration not stated) | i | 10.8 | 30.8 | 2.23 | 2.7
O=C(Nc1cccs1)Nc1ccc(F)cc1F | i | -4.9 | 63.3 | -0.19 | -8.7
COc1ccc2cc(C(=O)C3CCCN(Cc4cnc(C)s4)C3)ccc2c1 (configuration not stated) | i | 79.2* | / | 1.23 | 23.9
C=CCc1cc(C)ccc1OCCOCCn1ccnc1 | i | 96.8* | -23.1 | -0.38 | 34.1
CCN(CC)C(=O)CSc1ncccc1-c1nc2ccccc2[nH]1 | i | 2.6 | / | 0.08 | -6.4
CCCCOCCCNc1ncnc2c1[nH]c1ccccc12 | i | 79.8* | 62.1 | ? | 17.2
CCCCOc1ncnc2c1[nH]c1ccccc12 | i | 57.2* | 0.0 | 0.36 | 1.4
O=C(Nc1nc(-c2ccc(F)c(F)c2)cs1)c1cc([N+](=O)[O-])ccc1N1CCOCC1 | i | -1.4 | / | -0.96 | 9.3
CC1CCC(C(C)C)C(OC(=O)C[n+]2cc(-c3ccc(Cl)cc3)n3c2CCCCC3)C1 (configuration not stated) | + | 100.5* | / | -4.3 | 21.8
COc1ccc(C2=NN(CCC(=O)NCc3cccs3)C(=O)CC2)cc1 | i | 4.5 | -26.7 | 0.03 | 19.3
O=C(OCc1nnc(-c2ccccc2)o1)c1ccccc1 | i | 0.0 | / | -0.01 | 7.1
Cc1ccc(Nc2c(-c3ccccn3)nc3cccc(C)n23)cc1 | i | 100.7* | -53.3 | -0.43 | 73.2
O=C(O)c1ccccc1NSc1ccccc1[N+](=O)[O-] | i | -1.0 | / | / | 6.5
CC(C)N1CC(C(=O)Nc2nc3ccccc3s2)CC1=O (configuration not stated) | i | -1.6 | 75.0* | / | 9.9
O=C(C[n+]1ccccc1)N/N=C/c1cccs1 | i | -1.5 | -19.1 | -0.41 | -7.8
